Experimental data: ChEMBL document CHEMBL1201862, “PubChem BioAssay data set” (2004)
About 4,100 (7.2%) of roughly 57,000 sequences were called active. Cut-off read from the data, not from the text of the source: active = GI50 up to about 1.1 µM and inactive = higher. These entries were drawn from the full list. Entries with a potency or affinity are not part of this list.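 These data come from cells grown in 96-well plates and exposed to compound for 48 hours at five concentrations. GI50 is the concentration that inhibits growth by half.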

Tested on: COLO 205
Experiment: NCI tumour cell line growth inhibition, 48 h

Substance | GI50 [µM]
[Bis(aminomethyl)pentamethylenesilane]dichloropaltinum(II), CHEMBL2146202 | 2.07
[Bis(aminomethyl)tetramethylenesilane]tetrachloropaltinum(IV), CHEMBL2146189 | 8.51
[Bis(aminomethyl)dimethylsilane]dichloroplatinum (II), CHEMBL2146201 | 24.3
cis-Bis[[(trimethylsilyl)methyl]amino]tetrachloroplatinum(IV), CHEMBL2146191 | 2.07
[Bis(aminomethyl)tetramethylenesilane]dichloropaltinum(II), CHEMBL2146205 | 20.1
[Bis(aminomethyl)pentamethylenesilane]tetrachloropaltinum(IV), CHEMBL2146204 | 1.53
[Bis(aminomethyl)ethylmethylsilane]tetrachloroplatinum(IV), CHEMBL2146192 | 5.15
mu-(1,7-nanodiamine-N,N')bis-(cis-aminedichloroplatimum (II)), CHEMBL2146215 | 6
[Bis(aminomethyl)dimethylsilane]tetrachloroplatinum(IV), CHEMBL2146190 | 11.6
[Bis(aminomethyl)diethylsilane]tetrachloroplatinum(IV), CHEMBL2146203 | 11.9
CISPLATIN, CHEMBL11359 | 13.4
